About 310 (2.8%) of roughly 11,000 compounds were called active. Cut-off read from the data, not from the text of the source: active = activity change below about -85%; inactive = the rest. The entries come from a sample that favours actives as a whole.
tested on: intestinal alkaline phosphatase [Mus musculus]; experiment: activators of mouse IAP, confirmation, biochemical, luminescence, single concentration (AID 434970); conditions: purified mouse IAP, CDP-Star luminescence, 30 min, at 10 µM; activation factor: measured here: IAP activation factor, stronger effect = higher value; activity change, negative = activation: stronger effect = lower value

| SMILES | activation factor | activity change, negative = activation |
| --- | --- | --- |
| CC1(C)CSC(Nc2ccc(F)c(Cl)c2)=N1 | 0.924 | 7.6% (inactive) |
| CC(CO)(CO)N=Cc1c(O)n(-c2cccc3ccccc23)c(=O)[nH]c1=O | 1.12 | -12.2% (inactive) |
| COc1ccc(P2(=O)Nc3ccccc3N2)cc1 | 0.951 | 4.95% (inactive) |
| Cc1ccc(CN2C3CCCC2CC(NC(=O)Nc2cccc(F)c2)C3)cc1 (stereo not given) | 4.48 | -348% (active) |
| O=C(Cc1ccccc1)Oc1ccccc1N1C(=O)CCC1=O | 1.07 | -7.1% (inactive) |
| CCOP(=O)(C(NC(=O)c1ccccc1Cl)=C(Cl)Cl)c1ccccc1 (stereo not given) | 1.07 | -6.55% (inactive) |
| Clc1ccc(C(c2ccc(Cl)cc2)n2cc[n+](CC(OCc3ccc(Cl)cc3Cl)c3ccc(Cl)cc3Cl)c2)cc1 (stereo not given) | 31 | -3000% (active) |
| COc1ccc(-n2c(=O)[nH]c3ccccc3c2=O)c(OC)c1 | 1.08 | -7.55% (inactive) |
| CN1CCN(Cc2cc(C(C)(C)C)c(O)c(C(C)(C)C)c2)CC1 | 0.944 | 5.6% (inactive) |
| CSc1ccc(C(=O)C(C)(C)N2CCOCC2)cc1 | 0.965 | 3.5% (inactive) |
| CCOC(=O)c1ccc(N2C(=O)CC(N3CC=C(c4ccc(F)cc4)CC3)C2=O)cc1 (stereo not given) | 0.996 | 0.45% (inactive) |
| Cc1ccc(CN2C3CCCC2CC(NC(=S)NCc2ccccc2)C3)cc1 (stereo not given) | 2.88 | -188% (active) |
| Cc1cc(C)cc(NC(=S)NC2CC3CCCC(C2)N3Cc2cccs2)c1 (stereo not given) | 2.5 | -150% (active) |
| CCOC(=O)c1c(-n2c(C)cc(C=C3C(=O)NC(=S)NC3=O)c2C)sc2c1CCCC2 | 0.649 | 35.1% (inactive) |
| CCOc1ccc2nc(N3CCC(C(=O)N4CCC5(CC4)OCCO5)CC3)sc2c1 | 0.97 | 3% (inactive) |
| Cc1cc(NC(=O)COC(=O)c2c(C)nn(Cc3ccccc3)c2Cl)no1 | 0.971 | 2.9% (inactive) |
| O=C(Cn1cnc2ccccc2c1=O)NCCC(=O)N1CCC2(CC1)OCCO2 | 1.09 | -9.25% (inactive) |
| O=[N+]([O-])c1cc(S(=O)(=O)c2ccc(O)c([N+](=O)[O-])c2)ccc1O | 0.471 | 52.9% (inactive) |
| Cc1nc2cc(F)ccc2n1C1CCN(Cc2nnnn2CCc2ccccc2)CC1 | 1.13 | -13.2% (inactive) |
| CCc1ccc(N2C(=O)NC(=O)C(Cc3ccc(OC)cc3OC)C2=O)cc1 (stereo not given) | 1.06 | -5.6% (inactive) |
